{
  "source": "paper PMC12136788",
  "binders": {"B1": {"name": "chr19:38730201:38730298:+|3pUTR|ENSG00000130402|msi1_unk|total|mutant (ssRNA)", "RNA": "GGGAGUUCUACAGUCCGACGAUCCAGAGAAUUACUAUUUACUUUAUUAACUUACGGAUUUAUUAUAUAAAUAUAUAUUCACCCCGCAACAUAUCUCUGCCGUCUCUCCUGCUCUCAUAAUGAAGACACCGCCGAUUCUCUGCCCAACAGAGGAUUGAGCAUCA"}, "B2": {"name": "chr11:613205:613595:-|three_prime_utr|ENSG00000185507|control|control|control (ssRNA)", "RNA": "GGGAGUUCUACAGUCCGACGAUCCUGCACGUUCCUAUACGGCCCCCCAGACCCAGCUGUCCGGGCCACAGACCCCCAGCAGGUAGCAUUCCCCAGCCCUGCCGAGCUCCCGGACCAGAAGCAGCUGCGCUACACGGAGGAACUCAACAGAGGAUUGAGCAUCA"}, "B3": {"name": "chr12:66123492:66123593:-|3pUTR|ENSG00000139233|msi1|total|mutant (ssRNA)", "RNA": "GGGAGUUCUACAGUCCGACGAUCAUGCUACCCAAUAUCCAGUUAUAAUCAGGCCUCAACGUUCUGUCAGGUAUUAAUAUGGUCCGAAUUGUUCUUACAACUGGUAAUUACCGUCAACCGAGAUAAAACAGAUGAUGUACUGACCAACAGAGGAUUGAGCAUCA"}, "B4": {"name": "chr4:56461171:56461272:+|3pUTR|ENSG00000128050|msi1|FALSE|bound_elsewhere (ssRNA)", "RNA": "GGGAGUUCUACAGUCCGACGAUCCUUCUGUAACCACAGUGACUACAAGUAGUUCUUUCUCUAUUGAAUUAUUAGGUCCAGAAUAGAAGAUGUCAUUGUACACUUUAUUUCCCUCACACUGUGUUAUGCUCUGAUGUGCUAUGCCAACAGAGGAUUGAGCAUCA"}, "B5": {"name": "chr19:38730201:38730298:+|3pUTR|ENSG00000130402|msi1_unk|FALSE|overlapping (ssRNA)", "RNA": "B1 RNA with C83U, C84A, C128U, C129A"}, "B6": {"name": "chr19:18196783:18197469:-|three_prime_utr|ENSG00000105649|control|control|control (ssRNA)", "RNA": "GGGAGUUCUACAGUCCGACGAUCACUACCCGGGCCUGACCCGGCCCCUACCAGCCACGGGCACAAGACCCCUGCUCCUGACUUAGCCCGUCACCCUUAUUUAUUAUUGUAGCUAUUUAUUUAUUUAUUGAAGAUGUCCCCCAGCAACAGAGGAUUGAGCAUCA"}, "B7": {"name": "chr3:58425360:58425463:+|3pUTR|ENSG00000168297|unk|FALSE|unique (ssRNA)", "RNA": "GGGAGUUCUACAGUCCGACGAUCAGACAGCUCCUAGAAACAUUCCUCUUACAGUUCAUUUCUCUAAAGCAUUUUCUGAUUCUUAGAUAACUCCAAUUUUUGCUACCUUUAUCUUAGACAUUAACACUAUAGCCCAAAGCAUAGCAACAGAGGAUUGAGCAUCA"}, "B8": {"name": "ENSG00000154556:stop:overlap|stop_codon|ENSG00000154556|stop_codon|NA|stop_codon (ssRNA)", "RNA": "GGGAGUUCUACAGUCCGACGAUCCUUCUUCCCCAUCAAGAGCAAAAGUUACUCAGGGCUCAACGGCAACCCCUCCAGUGAGUUAGAUUACUGUAGCACUUACAGACAGCACUUGGAUGUCCCUCGGGACUCACCAAGAGCCAUCAACAGAGGAUUGAGCAUCA"}, "B9": {"name": "chr7:20410151:20410448:+|3pUTR|ENSG00000105855|msi1|total|mutant (ssRNA)", "RNA": "GGGAGUUCUACAGUCCGACGAUCACCCGUGUCGUUGCCGCACUUUACUGUAAUAUAUAACUUAUUCCGAUCAGCACCGAAUGCCGAUCCUCUGAAGAGCACUGAUUACACUUUACAGGUACCUGUUAUCCCUACGCUUCCCAGCAACAGAGGAUUGAGCAUCA"}, "B10": {"name": "chr16:66721972:66722075:-|3pUTR|ENSG00000135720|unk|FALSE|unique (ssRNA)", "RNA": "GGGAGUUCUACAGUCCGACGAUCUUUUUAAUUCAGUUUUUUAAAAAAACAAAUGUAUUGUGGCUUCCAGUUACCAGGUUGUCUAGGUAAUGACAGUAAACUGACUGUAGAAUGAUAAUUGUGGUAUAGUGACCAAUAGAUGCCCAACAGAGGAUUGAGCAUCA"}, "B11": {"name": "chr12:66123492:66123593:-|3pUTR|ENSG00000139233|msi1|FALSE|unique (ssRNA)", "RNA": "B3 RNA with C83U, C84A, C110U, C111A, C117U, C118A"}, "B12": {"name": "chr7:20410151:20410448:+|3pUTR|ENSG00000105855|msi1|FALSE|unique (ssRNA)", "RNA": "B9 RNA with C26U, C27A, C37U, C38A, C66U, C67A, C76U, C77A, C83U, C84A"}, "B13": {"name": "ENSG00000115216:stop:overlap|stop_codon|ENSG00000115216|stop_codon|NA|stop_codon (ssRNA)", "RNA": "GGGAGUUCUACAGUCCGACGAUCACAAGUUCAAUUUUGCCAGGAACAGUACCCUCAACUCAGCCGCUGUCACCGUCUCCUCUUAGAGCUCACUCGGGCCAGGCCCUGAUCUGCGCUGUGGCUGUCCCUGGACGUGCUGCAGCCCAACAGAGGAUUGAGCAUCA"}, "B14": {"name": "chr11:13729208:13729309:+|3pUTR|ENSG00000197601|unk|FALSE|unique (ssRNA)", "RNA": "GGGAGUUCUACAGUCCGACGAUCAAAGUUGGUAGAUAUUUGAUUCUUCAUUUUUUGUUUUUUUCAUUAGUUGAAGUGGGUUUUAGUUUUGUUUAAAAUUAUAACCAGCGUAUUUUCACAUCAUUCUGUAAGUUAAAUGAUAUCCAACAGAGGAUUGAGCAUCA"}, "B15": {"name": "chr17:48622902:48623135:-|CDS|ENSG00000170689|control|control|control (ssRNA)", "RNA": "GGGAGUUCUACAGUCCGACGAUCUACCAGACGCUGGAGCUAGAGAAGGAGUUUCUGUUCAAUAUGUACCUCACCAGGGACCGUAGGCACGAAGUGGCCAGACUCCUCAAUCUGAGUGAGAGACAAGUCAAAAUCUGGUUUCAGCAACAGAGGAUUGAGCAUCA"}, "B16": {"name": "chr13:99866285:99866388:+|CDS|ENSG00000125246|unk|FALSE|unique (ssRNA)", "RNA": "GGGAGUUCUACAGUCCGACGAUCUAUUCUCUACGCCCGGCAAAAGAUUGUUGUCAUAGCGAAAGCCUUUGGUCUCCAAGCCAUAGAUCUGGUGUACAUUGACUUUCGAGAUGGAGCUGGGCUGCUUAGACAGUCACGAGAAGGCAACAGAGGAUUGAGCAUCA"}, "B17": {"name": "ENSG00000198589:be:win_1301|CDS|ENSG00000198589|bound_else_gene|NA|bound_elsewhere_windowed (ssRNA)", "RNA": "GGGAGUUCUACAGUCCGACGAUCCAUCUCCUAAGGACAACCCUUCAAUUUUUGUUCAUUCACCACAUGCACUCAUGCUCCAGGAUGUAAAGGCAGUUUUAACACAUUCCAUCCAAAGUGCAAUGCAUUCAAUUGGAGGAGUACCAACAGAGGAUUGAGCAUCA"}, "B18": {"name": "chr15:59095394:59095499:+|3pUTR|ENSG00000157450|unk|FALSE|unique (ssRNA)", "RNA": "GGGAGUUCUACAGUCCGACGAUCUAAAUACCAUCCUUAAUACUGGGAACAGAAUACAACCCAUAUAAAUCAGAUGCAGGUGGUAGUCACAUCACCAGAGUGAUCAGUAUAAAUUUUCUUGGUGUAUCCUUUUCCUUUCAACACCAACAGAGGAUUGAGCAUCA"}, "B19": {"name": "chr1:193029531:193029688:-|CDS|ENSG00000116750|unk|FALSE|unique (ssRNA)", "RNA": "GGGAGUUCUACAGUCCGACGAUCUUGAUAUCUUCACUUUUAUAUUUUAUAGGUAAUUAAUAAUGCUUGUGCUACUCAAGCCAUAGUGAGUGUGUUACUGAACUGUACCCACCAGGAUGUCCAUUUAGGCGAGACAUUAUCAGACAACAGAGGAUUGAGCAUCA"}, "B20": {"name": "chr1:193029531:193029688:-|CDS|ENSG00000116750|unk|total|mutant (ssRNA)", "RNA": "B19 RNA with U49C, A50C, U83C, A84C, U125C, A126C"}, "B21": {"name": "chrX:115010634:115010735:-|CDS|ENSG00000123496|msi1|FALSE|unique (ssRNA)", "RNA": "GGGAGUUCUACAGUCCGACGAUCUGGAUCAUCAGAGAACAAGCCUAUCAGAUCCAGUUAUUUCACUUUUCAGCUUCAAAAUAUAGGUGAUGUAAACCAACAAACAACUUCAAAUUCAUUGUUUCUAGUUUAGGCCAUUUACAACAACAGAGGAUUGAGCAUCA"}, "B22": {"name": "chr7:30424526:30425710:-|three_prime_utr|ENSG00000106100|control|control|control (ssRNA)", "RNA": "GGGAGUUCUACAGUCCGACGAUCAAACUCCCUAAGUACCCGCUACAAUUCUGCAGAAAAAGAAUGUGUCUUGCGAGCUGUUGUAGUUACAGUAAAUACACUGUGAAGAGACUUUAUUGCCUAUUAUAAUUAUUUUUAUCUGAACAACAGAGGAUUGAGCAUCA"}},
  "note": "Where a chain is given by its changes, count along the chain named. Over roughly 5,800 sequences, “enrichment r” has its median near 0.54; the highest 2% begin near 16. The entries come from a sample that favours the highest values as a whole.",
  "data": [
    {"biological_target": "MSI1 full-length (mouse, UniProt Q61474 1-362)", "sequence (Q61474 whole entry)": "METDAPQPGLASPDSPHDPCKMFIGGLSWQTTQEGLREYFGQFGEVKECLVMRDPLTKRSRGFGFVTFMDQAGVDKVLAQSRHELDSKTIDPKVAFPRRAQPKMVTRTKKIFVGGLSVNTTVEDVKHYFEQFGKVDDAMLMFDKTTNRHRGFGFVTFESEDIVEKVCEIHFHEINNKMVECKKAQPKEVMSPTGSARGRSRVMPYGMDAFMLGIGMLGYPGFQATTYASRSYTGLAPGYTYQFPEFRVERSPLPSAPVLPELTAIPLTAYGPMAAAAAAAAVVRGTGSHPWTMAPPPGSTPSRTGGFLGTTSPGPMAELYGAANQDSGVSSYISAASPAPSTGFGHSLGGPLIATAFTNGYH", "assay": "nsRBNS (natural sequence RNA bind-n-seq); RBNS binding buffer (assumed for nsRBNS): 25 mM Tris pH 7.5, 150 mM KCl, 3 mM MgCl2, 0.01% Triton X-100, 500 ug/ml BSA, 20 U/ml SUPERase-In, 4 C; UNK is unkempt and MSI1 is Musashi-1; names of the RNAs are library labels; protein concentration not given here; high values mean tight binding", "units": {"binding signal": "enrichment R"}, "values": [
      {"binder": "B1", "binding signal": 5.81},
      {"binder": "B2", "binding signal": 0.649},
      {"binder": "B3", "binding signal": 0.303},
      {"binder": "B4", "binding signal": 1.03},
      {"binder": "B5", "binding signal": 39.3},
      {"binder": "B6", "binding signal": 48.8},
      {"binder": "B7", "binding signal": 8.08},
      {"binder": "B8", "binding signal": 0.595},
      {"binder": "B9", "binding signal": 0.529},
      {"binder": "B10", "binding signal": 9.43},
      {"binder": "B11", "binding signal": 17.7},
      {"binder": "B12", "binding signal": 16.1},
      {"binder": "B13", "binding signal": 0.763},
      {"binder": "B14", "binding signal": 1.97},
      {"binder": "B15", "binding signal": 0.411},
      {"binder": "B16", "binding signal": 0.39},
      {"binder": "B17", "binding signal": 0.284},
      {"binder": "B18", "binding signal": 0.744},
      {"binder": "B19", "binding signal": 30},
      {"binder": "B20", "binding signal": 1.15},
      {"binder": "B21", "binding signal": 1.74},
      {"binder": "B22", "binding signal": 3.46}
    ]}
  ]
}
